Laboratory results from PubChem BioAssay AID2677 (National Center for Advancing Translational Sciences (NCATS), 2010).
The list shows a part of the results. Results filed as inconclusive are left out. The source made the active and inactive calls. The call rests on the fitted dose curve; in most records, active means well fitted inhibition curve with a large enough effect; inconclusive means small, poorly fitted or top-dose-only effect; inactive means no such curve, though single readings can be large or run the other way.

These compounds were tested against Lysine-specific demethylase 4E (Homo sapiens) (UniProt B2RXH2) (assay: Confirmation qHTS Assay for Inhibitors of Human Jumonji Domain Containing 2E (JMJD2E)). Conditions: Recombinant JMJD2E, FDH-coupled NADH fluorescence (FDH is formaldehyde dehydrogenase).
From the text: The fine interplay among methylation states of several lysine residues on the tails of histone proteins is a major determinant of the transcriptional state of the associated DNA coding regions and is commonly referred to as the histone code. Histone lysine demethylases catalyze the removal of methyl groups from methylated lysine sidechains on histones H3 and H4, thus antagonizing the reactions catalyzed by histone lysine methyltransferases. […] In search for novel inhibitors of JMJD2E demethylase, a member of the largest set of histone demethylases belonging to the Fe(II) and 2-oxoglutarate oxygenase (2OG) superfamily, we performed a quantitative high-throughput screen (Inglese 2006) by using an assay which utilizes a trimethylated peptide substrate corresponding to a fragment of histone H3 (sequence ARKme3STGGK) with detection of the formaldehyde co-product in real time by a formaldehyde dehydrogenase (FDH) coupled reaction. FDH catalyzes oxidation of formaldehyde to formic acid with the concomitant reduction of the non-fluorescent beta-nicotinamide adenine dinucleotide hydrate (NAD+) cofactor to the fluorescent NADH co-product. References: Inglese, J., Auld, D., Jadhav, A., Johnson, R., Simeonov, A., Yasgar, A., Zheng, W. and Austin, C. Proc Natl Acad Sci USA 2006, 103, 11473-11478. N. R. Rose, S. S. Ng, J. Mecinovic, B. M. Lienard, S. H. Bello, Z. Sun, M. A. McDonough, U. Oppermann and C. J. Schofield, J Med Chem, 2008, 51, 7053-7056. Sakurai, M., Rose, N., Schultz, L., Quinn, A., Jadhav, A., Ng, S., Oppermann, U., Schofield, C.J. and Simeonov, A. Mol BioSystems 2009, in press. S. Michael, D. Auld, C. Klumpp, A. Jadhav, W. Zheng, N. Thorne, C. Austin, J. Inglese and A. Simeonov, Assay Drug Dev Technol, 2008, 6, 637-657. Assay Provider: Structural Genomics Consortium [SGC] Screening Center PI: Austin, C.P. Screening Center: NIH Chemical Genomics Center [NCGC]
Reagents and Controls: Ferrous ammonium sulfate, (+)-sodium L-ascorbate, beta-nicotinamide adenine dinucleotide hydrate (NAD+), Tween-20, formaldehyde dehydrogenase from P. putida (FDH), and disodium 2-oxoglutarate were from Sigma (St. Louis, MO). Black solid-bottom 384-well or 1,536-well assay plates were from Greiner Bio-One (Monroe, NC). Enzyme was supplied by Prof. Udo Oppermann, SGC-Oxford. […] The trimethylated histone peptide substrate ARK(me3)STGGK was synthesized and HPLC-purified by the Tufts University Core Facility (Boston, MA). Substrate solution (Sakurai 2009) contained 50 uM ARK(me3)STGGK, 0.00025 U/uL FDH, 50 uM 2-oxoglutarate, 250 uM NAD+, 1 mM ascorbate, and 10 uM ferrous ammonium sulfate. Controls and plate map: Buffer (150 mM HEPES pH 7.5 containing 0.01% Tween-20) in columns 3 and 4 as negative control (no enzyme) and 100 nM JMJD2E final concentration in columns 1,2, and 5-48. Assay Steps: Enzyme and buffer solutions (3 uL) were dispensed into a 1,536-well Greiner black solid-bottom assay plate. The library compounds (23 nL) were transferred using a Kalypsys pintool equipped with 1,536-pin array. The plate was incubated at room temperature (15 min), and then a 1 uL aliquot of substrate solution was added to initiate the reaction. The plate was transferred to ViewLux imager where an initial reading using standard UV optics (Ex 340 nm, Em 450 nm) was obtained. The plate was then removed from the reader, incubated for 30 minutes at room temperature, and returned to the reader for a second fluorescence reading. A fully automated robotic screening system (Kalypsys Inc, San diego, CA) was used to perform the above steps as described previously (Michael 2008). Compound plates containing DMSO as a vehicle-only control were included at regular interval throughout the screen to monitor any systematic trend in the assay signal associated with reagent dispenser variation or decreases in enzyme specific activity. For activity calculations, percent values were computed as the difference in fluorescence intensity between last and first time points. […]

Lysine-specific demethylase 4E (Homo sapiens), sequence (B2RXH2 1-337 limits assumed): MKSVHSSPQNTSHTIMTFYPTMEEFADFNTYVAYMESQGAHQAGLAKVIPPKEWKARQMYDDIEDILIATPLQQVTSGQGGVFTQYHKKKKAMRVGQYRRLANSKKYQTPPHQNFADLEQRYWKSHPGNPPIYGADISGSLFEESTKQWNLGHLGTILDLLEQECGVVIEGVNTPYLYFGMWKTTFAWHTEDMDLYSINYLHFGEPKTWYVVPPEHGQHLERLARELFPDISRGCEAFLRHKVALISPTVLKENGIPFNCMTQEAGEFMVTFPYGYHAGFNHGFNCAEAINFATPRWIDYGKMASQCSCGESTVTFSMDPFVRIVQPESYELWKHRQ

Potency, active:
Oc1ccc(/C=C/c2c(F)cccc2F)c2cccnc12 9.13 µM, O=C1CC(Sc2ncn[nH]2)C(=O)N1c1ccccc1 (stereo unspecified) 7.08 µM, Oc1cccc2cc(-c3ccncc3)cnc12 18.2 µM, Nc1ccc(Nc2cc(O)c3ncccc3c2)cc1 28.2 µM, Cc1ccc(N2C(=O)CC(Sc3ncn[nH]3)C2=O)cc1 (stereo unspecified) 5.01 µM, Oc1c(CN2CCCC2)cc(COCc2ccccc2)c2cccnc12 5.01 µM
